For some assays here: Entries with a potency or affinity are not part of this list. Calls of active or inactive are those of the source.
Key:
[1] = Ebola virus entry assay, green fluorescence channel
[2] = Ebola virus entry assay, blue channel fluorescence
[3] = Ebola virus entry assay, green fluorescence channel; remark: listed apart in the source
[4] = Ebola virus entry assay, ratio channel readout
[5] = Ebola virus entry assay, blue channel fluorescence; remark: listed apart in the source
[6] = Ebola virus entry assay, ratio channel
[7] = Ebola virus entry assay, green channel fluorescence
[8] = Ebola virus entry assay, blue channel fluorescence; remark: listed apart in the source
[9] = Ebola virus entry assay, reporter ratio channel; AC50: Channel type: primary unless noted; outcome: Channel type: primary unless noted
[10] = Ebola virus entry assay, blue channel (ratio component)
[11] = Ebola virus entry reporter assay, green channel fluorescence
[12] = qHTS profiling for inhibitors of Plasmodium falciparum (3D7) proliferation (AID 743322);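 also: infected erythrocytes exposed to compound for 72 h before lysis; 100% = DMSO vehicle wells and 0% = 0.29 µM artemisinin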; conditions: P. falciparum 3D7 proliferation; at 28.7 µM (top of the series)
Method in brief: (§1)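 Erythrocytes infected with P. falciparum (0.3% parasitemia, 2.5% hematocrit) incubated with compounds 72 h at 37 C, 5% CO2. Lysis with saponin/Triton buffer containing SYBR Green I, overnight at room temperature in the dark; DNA fluorescence (485/535 nm) normalised to 0.29 uM artemisinin and DMSO.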

[13] = qHTS profiling for inhibitors of Plasmodium falciparum (DD2) proliferation (AID 743323); conditions: lower = more inhibition; at 28.7 µM (top of the series)
Method in brief: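 1536-well qHTS; infected RBCs 0.3% parasitemia/2.5% Hct final; cpd 72 h 37 C 5% CO2; lysis buffer + SYBR Green I, o/n RT dark; FI 485/535; norm. to 0.29 uM artemisinin and DMSO, plate-stack corrected.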

[14] = qHTS profiling for inhibitors of Plasmodium falciparum (HB3) proliferation (AID 743324; active = well fitted curve in the direction sought with a large enough effect; inactive = no such curve, though single readings can be large or run the other way;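 also: 100% = DMSO vehicle wells and 0% = artemisinin-treated control wells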); conditions: Plasmodium falciparum HB3 blood-stage proliferation; at 28.7 µM (top of the series)
Method in brief: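 P. falciparum HB3 grown in erythrocytes (0.3% parasitemia, 2.5% hematocrit final) with compound for 72 h at 37 C, 5% CO2. Parasite DNA detected by SYBR Green after saponin/triton lysis overnight; normalized to 0.29 uM artemisinin and DMSO.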

[15] = qHTS profiling of the MIPE4 collection as inhibitors of Plasmodium falciparum (3D7) proliferation (AID 743344);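 also: scaled between DMSO vehicle wells and 0.29 µM artemisinin as full inhibition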; conditions: P. falciparum 3D7 in erythrocytes, SYBR Green DNA fluorescence, 72 h; at 28.5 µM (top of the series) unless noted
Method in brief: as §1

[16] = qHTS profiling of the MIPE4 collection as inhibitors of Plasmodium falciparum (DD2) proliferation (AID 743345); conditions: P. falciparum Dd2 in erythrocytes, SYBR Green DNA, 72 h; at 28.5 µM (top of the series) unless noted
Method in brief: as §1

[17] = qHTS profiling of the MIPE4 collection as inhibitors of Plasmodium falciparum (DD2) proliferation (Rep 2) (AID 743346); conditions: P. falciparum Dd2 in erythrocytes, SYBR Green DNA, 72 h; at 28.5 µM (top of the series) unless noted
Method in brief: as §1
For efficacy in this document: 0% is about no effect.

Nc1ncn([C@@H]2O[C@H](CO)[C@@H](O)[C@H]2O)c(=O)n1
inactive: efficacy [1] -20.9% | outcome [2] | outcome [3] | outcome [4] | outcome [5] | outcome [6] | outcome [7] | outcome [8] | outcome [9] | outcome [10]

CCCCCOC(=O)Nc1nc(=O)n([C@@H]2O[C@H](C)[C@@H](O)[C@H]2O)cc1F
inactive: efficacy [1] 20.9% | outcome [2] | outcome [3] | outcome [4] | outcome [5] | outcome [6] | outcome [7] | outcome [8] | outcome [9] | outcome [10]

COc1cc2c(cc1OC)[C@@H]1CC(=O)[C@@H](CC(C)C)CN1CC2
inactive: efficacy [1] 24.3% | outcome [2] | outcome [3] | outcome [4] | outcome [5] | outcome [6] | outcome [7] | outcome [8] | outcome [9] | outcome [10]

CNS(=O)(=O)CCc1ccc2[nH]cc(C3CCN(C)CC3)c2c1
inactive: efficacy [1] -15% | outcome [2] | outcome [3] | outcome [4] | outcome [5] | outcome [6] | outcome [7] | outcome [8] | outcome [9] | outcome [10]

CC(=O)CCCCn1c(=O)c2c(ncn2C)n(C)c1=O
inactive: efficacy [1] -14.2% | outcome [2] | outcome [3] | outcome [4] | outcome [5] | outcome [6] | outcome [7] | outcome [8] | outcome [9] | outcome [10]

Cc1ccc(C(=O)c2cc(O)c(O)c([N+](=O)[O-])c2)cc1
inactive: efficacy [1] 31.1% | outcome [2] | outcome [3] | outcome [4] | outcome [5] | outcome [6] | outcome [7] | outcome [8] | outcome [9] | outcome [10]

O=C(c1ccc(OCCN2CCCCC2)cc1)c1c(-c2ccc(O)cc2)sc2cc(O)ccc12
active: AC50 [2] 6.31 µM | AC50 [4] 5.02 µM | AC50 [5] 0.708 µM
inactive: efficacy [1] -297% | outcome [3] | outcome [6] | outcome [7]

CCCN[C@H]1CCc2nc(N)sc2C1
inactive: efficacy [1] -13.1% | outcome [2] | outcome [3] | outcome [4] | outcome [5] | outcome [6] | outcome [7] | outcome [8] | outcome [9] | outcome [10]

CC(C)Nc1cccnc1N1CCN(C(=O)c2cc3cc(NS(C)(=O)=O)ccc3[nH]2)CC1
inactive: efficacy [1] -26% | outcome [2] | outcome [3] | outcome [4] | outcome [5] | outcome [6] | outcome [7] | outcome [8] | outcome [9] | outcome [10] | outcome [11]

C=C(c1ccc(C(=O)O)cc1)c1cc2c(cc1C)C(C)(C)CCC2(C)C
inactive: efficacy [1] 22.5% | outcome [2] | outcome [3] | outcome [4] | outcome [5] | outcome [6] | outcome [7] | outcome [8] | outcome [9] | outcome [10]

Cc1cn([C@H]2C=C[C@@H](CO)O2)c(=O)[nH]c1=O
inactive: efficacy [1] 10.9% | outcome [2] | outcome [3] | outcome [4] | outcome [5] | outcome [6] | outcome [7] | outcome [8] | outcome [9] | outcome [10]

C[C@H]1O[C@H](O[C@H]2[C@H](O)[C@@H](O)[C@@H](O[C@H]3[C@H](O)[C@@H](O)[C@H](O)O[C@@H]3CO)O[C@@H]2CO)[C@H](O)[C@@H](O)[C@@H]1N[C@H]1C=C(CO)[C@@H](O)[C@H](O)[C@H]1O
inactive: efficacy [1] 9.72% | outcome [2] | outcome [3] | outcome [4] | outcome [5] | outcome [6] | outcome [7] | outcome [8] | outcome [9] | outcome [10]

CC1(C)O[C@@H]2[C@@H](CO[C@@]3(COS(N)(=O)=O)OC(C)(C)O[C@@H]23)O1
inactive: efficacy [1] -13.6% | outcome [2] | outcome [3] | outcome [4] | outcome [5] | outcome [6] | outcome [7] | outcome [8] | outcome [9] | outcome [10]

CN(C)c1nc(N(C)C)nc(N(C)C)n1
inactive: efficacy [1] 14.8% | outcome [2] | outcome [3] | outcome [4] | outcome [5] | outcome [6] | outcome [7] | outcome [8] | outcome [9] | outcome [10]

NC(=O)NO
inactive: efficacy [1] 10% | outcome [2] | outcome [3] | outcome [4] | outcome [5] | outcome [6] | outcome [7] | outcome [8] | outcome [9] | outcome [10]

Cc1cc(C)cc(OCC2CNC(=O)O2)c1 (centres undefined)
inactive: efficacy [1] -18.5% | outcome [2] | outcome [3] | outcome [4] | outcome [5] | outcome [6] | outcome [7] | outcome [8] | outcome [9] | outcome [10]

CCCN(CCC)S(=O)(=O)c1ccc(C(=O)O)cc1
inactive: efficacy [1] -17.8% | outcome [2] | outcome [3] | outcome [4] | outcome [5] | outcome [6] | outcome [7] | outcome [8] | outcome [9] | outcome [10]

Oc1cn2c(n1)Nc1ccc(Cl)c(Cl)c1C2
97.7%: remaining proliferation (% of control), lower = more inhibition [14]
97.1%: activity, percent of control [13]
107%: remaining parasite growth % (stronger effect = lower value) [12]

O=C(OC1C[C@H]2CC[C@@H](C1)[N+]21CCCC1)C(O)(c1ccccc1)c1ccccc1 (some centres undefined)
32.2%: parasite growth, % of DMSO control [15]
48.3%: parasite growth remaining, % of DMSO control (lower = more inhibition) [16]
30.4%: parasite growth, % of control (lower = inhibition) [17]

O=C1[C@H](CC[C@H](O)c2ccc(F)cc2)[C@@H](c2ccc(O)cc2)N1c1ccc(F)cc1
inactive: efficacy [1] -26.4% | outcome [2] | outcome [3] | outcome [4] | outcome [6] | outcome [7] | outcome [8] | outcome [11]
active: AC50 [5] 28.2 µM | AC50 [9] 28.2 µM

NNc1nncc2ccccc12
inactive: efficacy [1] -27.3% | outcome [2] | outcome [3] | outcome [4] | outcome [5] | outcome [6] | outcome [7] | outcome [9] | outcome [10] | outcome [11]

From PubChem BioAssay (NCATS)
